Test results: the supplement of paper PMC4840960

How the values were obtained:
[1] = test system: E18 rat cortical neuron-glia co-culture; experiment: fiber score / MBP score (myelination specific beyond OL differentiation) (ratio); higher = more myelination-specific MBP alignment; conditions: treatment time: 8 days (DIV5-DIV13)
In short: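 Papain-dissociated primary E18 rat cortical co-cultures, plated at 20,000 cells/well on poly-d-lysine/laminin 96-well plates, were exposed to library compounds at 1 or 5 µM in myelination medium between DIV5 and DIV13. Following fixation in 4 % paraformaldehyde, cultures were stained for MBP, Olig2 and DAPI, and four 10X fields per well were analysed in duplicate wells. Values are the ratio of fiber score (continuous MBP fiber length per Olig2+ nucleus) to MBP score (thresholded MBP area × intensity per Olig2+ nucleus).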

[2] = test system: E18 rat cortical neuron-glia co-culture; experiment: myelination (MBP fiber length per Olig2+ nucleus), % of 1 µM DAPT response (DMSO = 0) (% of DAPT); higher = more myelination, active = 50 or more; conditions: treatment time: 8 days (DIV5-DIV13)
In short: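 Myelination, expressed as continuous straight MBP fiber length per Olig2+ nucleus, was normalised to 0.1 % DMSO as 0 and a 1 µM positive control as 100. The cultures were primary E18 rat cortical co-cultures dissociated with papain and plated at 20,000 cells/well on poly-d-lysine/laminin-coated 96-well plates. They received library compounds at 1 or 5 µM in myelination medium between DIV5 and DIV13. Analysis covered four 10X fields per well in duplicate wells after 4 % paraformaldehyde fixation and immunostaining for MBP and Olig2 with DAPI.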

SMILES | fiber score / MBP score ([1]; 1 µM) | fiber score / MBP score ([1]; 5 µM) | myelination ([2]; 1 µM) | myelination ([2]; 5 µM)
NCC(=O)CCC(=O)O [Aminolevulinic Acid] | 1.11 | 1.44 | 0.461 (inactive) | 39.4 (inactive)
CC(C)C[C@H](NC(=O)[C@@H](COC(C)(C)C)NC(=O)[C@H](Cc1ccc(O)cc1)NC(=O)[C@H](CO)NC(=O)[C@H](Cc1c[nH]c2ccccc12)NC(=O)[C@H](Cc1cnc[nH]1)NC(=O)[C@@H]1CCC(=O)N1)C(=O)N[C@@H](CCCNC(=N)N)C(=O)N1CCC[C@H]1C(=O)NNC(N)=O [Goserelin] | 0.788 | 0.867 | -8.02 (inactive) | -4.2 (inactive)
CC[C@H](C)C(=O)O[C@H]1C[C@H](O)C=C2C=C[C@H](C)[C@H](CC[C@@H](O)C[C@@H](O)CC(=O)O)[C@H]21 [Pravastatin] | 0.899 | 0.809 | 2.73 (inactive) | -17.4 (inactive)
C#C[C@]1(O)CC[C@H]2[C@@H]3CCc4cc(OC)ccc4[C@H]3CC[C@@]21C [Mestranol] | 0.724 | 0.298 | -6.5 (inactive) | -18 (inactive)
CC1=C(C(=O)O)N2C(=O)[C@@H](NC(=O)[C@H](N)c3ccccc3)[C@H]2SC1 [Cephalexin] | 0.963 | 0.986 | -2.86 (inactive) | -1.59 (inactive)
COCCOC(=O)C1=C(C)NC(C)=C(C(=O)OC(C)C)C1c1cccc([N+](=O)[O-])c1 (stereo not drawn) [Nimodipine] | 0.486 | 0.338 | -18.6 (inactive) | -24.9 (inactive)
Cc1ncc([N+](=O)[O-])n1CCO [Metronidazole] | 0.862 | 0.794 | -7.63 (inactive) | -10.1 (inactive)
